Laboratory results as given in PubChem BioAssay (Tox21).
Inconclusive results are not listed. The source made the active and inactive calls. Unless noted, the call rests on the fitted dose curve; in most records, active means well fitted curve in the direction sought with a large enough effect in the repeat runs; inconclusive means weak or mixed curves; inactive means no such curve, though single readings can be large; an effect the other way counts as inactive or inconclusive.

What was measured:
[1] = qHTS assay for small molecule agonists of the p53 signaling pathway (AID 651631; calls by dose curve; further: nearly all actives have a fitted effect of over 15% in size)
Method in brief: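 Read-out is beta-lactamase FRET fluorescence measured 2 h after substrate addition at room temperature, in HCT-116 cells with a p53 response element-driven reporter exposed to compounds for 16 h at 37 °C.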

[2] = qHTS assay for small molecules that induce genotoxicity in human embryonic kidney cells expressing luciferase-tagged ATAD5 (AID 651632); further: nearly all actives have a fitted effect of over 15% in size
Method in brief: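 Test compounds were delivered by pin tool onto HEK293T reporter cells (2,000/well) expressing ATAD5 fused to luciferase. After 16 hr at 37C, 5% CO2, Amplite was added for 30 min at room temperature and luminescence was measured.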

[3] = qHTS assay for small molecule agonists of the p53 signaling pathway - cell viability (AID 651633; calls by dose curve;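 further: p53RE-bla HCT reporter cells with a stable beta-lactamase p53 reporter; series mostly up to about 83 µM; nearly all actives have a fitted effect of over 30% in size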)
Method in brief: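 p53RE-bla cells were treated with compound for 16 hours at 37 C. Cytotoxicity was then measured as CellTiter-Glo luminescence after 30 min at room temperature.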

[4] = qHTS assay for small molecules that induce genotoxicity in human embryonic kidney cells expressing luciferase-tagged ATAD5 - cell viability (AID 651634; calls by dose curve; further: nearly all actives have a fitted effect of over 25% in size)
Method in brief: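 Quantitative high-throughput format. HEK293T cells expressing ATAD5 fused to luciferase were plated at 2,000 cells/well and treated 15.5 hr with compound versus DMSO. Viability was determined by fluorescent live-cell protease substrate, 30 min at 37C.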

[5] = qHTS assay for small molecule disruptors of the mitochondrial membrane potential - cell viability (AID 720634; calls by dose curve;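 further: human HepG2 liver cancer cells; series mostly up to about 83 µM; nearly all actives have a fitted effect of over 20% in size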)
Method in brief: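 Same-well counter-screen: following the MMP dye addition, CellTiter-Glo was added to 1 hr compound-treated HepG2 cells and luminescence read after 30 min at room temperature.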

[6] = qHTS assay to test for compound auto fluorescence at 590 nm (red) in HepG2 cells (AID 720674)
Method in brief: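 Seeding: 2,000 HepG2 cells/well, MEM/10% FBS, overnight 37 C. Dosing: compound vs DMSO. Incubation: 1 hr, 37 C, 5% CO2. Read: fluorescence 540 ex/590 em, Rose Bengal sodium as red reference.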

[7] = qHTS assay to test for compound auto fluorescence at 535 nm (green) in HepG2 cells (AID 720675)
[8] = qHTS assay to test for compound auto fluorescence at 460 nm (blue) in HEK293 cells (AID 720678)
Method in brief: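 HEK293, 2,000 cells/well, 10% dialyzed FBS; attach 4-5 hr 37C; pin compound or DMSO; o/n 37C/5% CO2; fluorescence 405/460 nm; triamterene-equivalent units.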

[9] = qHTS assay to test for compound auto fluorescence at 590 nm (red) in HEK293 cells (AID 720679)
Method in brief: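 Intensity at 540nm excitation and 590nm emission is reported as Rose Bengal sodium-equivalent autofluorescence. Measurements followed overnight exposure (37C, 5% CO2) of HEK293 cells, 2,000 per well, to 23 nL compound.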

[10] = qHTS assay to test for compound auto fluorescence at 535 nm (green) in HEK293 cells (AID 720680)
[11] = qHTS assay to test for compound auto fluorescence at 460 nm (blue) in HEK293 cell free culture (AID 720681)
Method in brief: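 Compounds were added to cell-free DMEM with 10% FBS and fluorescence read directly. The blue channel used 405 nm excitation and 460 nm emission, with triamterene as the reference fluorophore.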

[12] = qHTS assay to test for compound auto fluorescence at 535 nm (green) in HEK293 cell free culture (AID 720682)
Method in brief: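 Fluorescein serves as the green reference fluorophore; each compound's intrinsic emission at 535 nm (excitation 485 nm) is reported as an equivalent amount of that dye, measured in serum-containing DMEM without cells.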

[13] = qHTS assay to test for compound auto fluorescence at 590 nm (red) in HEK293 cell free culture (AID 720683)
Method in brief: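 Cell-free wells of DMEM with 10% FBS received compound, and intrinsic fluorescence was read at excitation/emission 540/590 nm. Values expressed as equivalence to Rose Bengal sodium.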

[14] = qHTS assay to test for compound auto fluorescence at 590 nm (red) in HepG2 cell free culture (AID 720684)
Method in brief: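 Rose Bengal sodium served as the reference for red signal. Test compounds were dispensed into serum-containing MEM (10% FBS) without cells, and plates were read at 540/590 nm.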

[15] = qHTS assay to test for compound auto fluorescence at 460 nm (blue) in HepG2 cell free culture (AID 720685)
Method in brief: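 Cell-free plates of MEM plus 10% FBS received 23 nL compound or DMSO vehicle; blue-channel (405/460 nm) intensity scored against triamterene as reference fluorophore.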

[16] = qHTS assay to test for compound auto fluorescence at 535 nm (green) in HepG2 cell free culture (AID 720686)
[17] = qHTS assay to test for compound auto fluorescence at 460 nm (blue) in HepG2 cells (AID 720687)
Method in brief: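 HepG2 cells in MEM with 10% FBS, attached overnight at 37 C, were exposed to compound or DMSO for 1 hr at 37 C, 5% CO2. Blue fluorescence was read at 405/460 nm, with triamterene as reference fluorophore.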

[18] = biological target: Glucocorticoid receptor (Homo sapiens) (UniProt P04150); test: qHTS assay to identify small molecule agonists of the glucocorticoid receptor (GR) signaling pathway (AID 720691; active means well fitted activation curve with a large enough effect in the signal ratio in the repeat runs, not every such curve was filed as active; the % refers to the signal ratio)
Sequence of Glucocorticoid receptor (Homo sapiens) (P04150 whole entry, looked up): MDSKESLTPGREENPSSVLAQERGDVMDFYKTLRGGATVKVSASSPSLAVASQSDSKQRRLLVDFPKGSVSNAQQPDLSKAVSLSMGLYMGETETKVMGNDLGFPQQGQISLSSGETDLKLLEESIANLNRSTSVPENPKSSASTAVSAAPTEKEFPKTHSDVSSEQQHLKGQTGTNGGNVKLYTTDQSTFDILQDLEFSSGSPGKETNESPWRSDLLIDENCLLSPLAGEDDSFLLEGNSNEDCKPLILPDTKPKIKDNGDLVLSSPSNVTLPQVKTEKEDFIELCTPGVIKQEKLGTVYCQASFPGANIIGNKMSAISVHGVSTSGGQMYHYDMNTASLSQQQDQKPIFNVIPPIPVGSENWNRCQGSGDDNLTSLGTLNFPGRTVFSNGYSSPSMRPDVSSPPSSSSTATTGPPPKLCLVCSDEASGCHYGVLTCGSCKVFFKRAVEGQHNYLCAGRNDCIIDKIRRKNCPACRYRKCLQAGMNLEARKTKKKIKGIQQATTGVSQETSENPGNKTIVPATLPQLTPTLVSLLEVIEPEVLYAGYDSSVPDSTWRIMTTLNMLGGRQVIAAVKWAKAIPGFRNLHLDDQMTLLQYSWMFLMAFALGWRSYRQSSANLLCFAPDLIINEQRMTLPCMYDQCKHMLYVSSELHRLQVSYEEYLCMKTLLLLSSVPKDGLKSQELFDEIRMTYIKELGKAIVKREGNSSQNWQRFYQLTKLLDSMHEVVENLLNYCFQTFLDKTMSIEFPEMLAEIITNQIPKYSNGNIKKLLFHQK
Method in brief: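 A HeLa cervical cancer line expressing GR and a glucocorticoid response element-driven beta-lactamase gene is treated with compounds for 18 h; LiveBLAzer B/G FRET substrate is then applied and fluorescence read.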

[19] = biological target: Glucocorticoid receptor (Homo sapiens) (UniProt P04150); test: qHTS assay to identify small molecule antagonists of the glucocorticoid receptor (GR) signaling pathway (AID 720692; active means well fitted inhibition curve with a large enough effect in the signal ratio in the repeat runs, not every such curve was filed as active; the % refers to the signal ratio)
Method in brief: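 GRE-bla HeLa line, dex-stimulated (5 nM final). Compound exposure 18 h, 37 C. Beta-lactamase FRET read after 2 h RT substrate.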
On the % scale 0 is the no-effect control and ±100 the full control effect.

CCCCc1ccc2cccc(S(=O)(=O)O)c2c1
inactive: Potency [1] | Potency [2] | Potency [3] | Potency [4] | Potency [5] | outcome [6] | outcome [7] | Potency [8] | outcome [9] | outcome [10] | Potency [11] | outcome [12] | outcome [13] | outcome [14] | Potency [15] | outcome [16] | Potency [17] | Potency [18]

N#CCN(CC#N)CCN(CC#N)CC#N
inactive: Potency [1] | Potency [2] | Potency [3] | Potency [4] | Potency [5] | outcome [6] | outcome [7] | Potency [8] | outcome [9] | outcome [10] | Potency [11] | outcome [12] | outcome [13] | outcome [14] | Potency [15] | outcome [16] | Potency [17] | Potency [18] | Potency [19]

CO[Si](OC)(OC)OC
inactive: Potency [1] | Potency [2] | Potency [3] | Potency [4] | Potency [5] | outcome [6] | outcome [7] | Potency [8] | outcome [9] | outcome [10] | Potency [11] | outcome [12] | outcome [13] | outcome [14] | Potency [15] | outcome [16] | Potency [17] | Potency [18] | Potency [19]

[O-][N+](=Nc1ccccc1)c1ccccc1
inactive: Potency [1] | Potency [2] | Potency [3] | Potency [4] | Potency [5] | outcome [6] | outcome [7] | Potency [8] | outcome [9] | outcome [10] | Potency [11] | outcome [12] | outcome [13] | outcome [14] | Potency [15] | outcome [16] | Potency [17] | Potency [18] | Potency [19]

CCc1cc(S(=O)(=O)O)c2cc(C(C)C)cccc1-2
inactive: Potency [1] | Potency [2] | Potency [3] | Potency [4] | Potency [5] | outcome [6] | outcome [7] | Potency [8] | outcome [9] | outcome [10] | Potency [11] | outcome [12] | outcome [13] | outcome [14] | Potency [15] | outcome [16] | Potency [17] | Potency [18] | Potency [19]

NS(=O)(=O)c1cc(C2(O)NC(=O)c3ccccc32)ccc1Cl (stereo not given)
inactive: Potency [1] | Potency [2] | Potency [3] | Potency [4] | Potency [5] | fluorescence, relative to Rose Bengal [6] -0.645% [at 18.6 µM] | fluorescence, % of fluorescein control [7] 7.3e-05% [at 18.6 µM] | fluorescence, % of triamterene [8] -0.0194% [at 18.6 µM] | fluorescence, % of fluorescent control [9] 0.0283% [at 18.6 µM] | fluorescence, % of fluorescein [10] 0.0145% [at 18.6 µM] | fluorescence, % of fluorescent control [11] -0.0547% [at 18.6 µM] | activity change [12] 0.0635% [at 18.6 µM] | fluorescence, % of fluorescent control [13] 0.411% [at 18.6 µM] | fluorescence, % of Rose Bengal [14] 0.348% [at 18.6 µM] | fluorescence, % of fluorescent control [15] 0.0381% [at 18.6 µM] | fluorescence, % of fluorescein control [16] 0.0502% [at 18.6 µM] | fluorescence, % of fluorescent control [17] -0.125% [at 18.6 µM] | Potency [18] | Potency [19]

Oc1cc(O)c2c(c1)O[C@H](c1ccc(O)c(O)c1)[C@H](O)C2
inactive: Potency [1] | Potency [2] | Potency [3] | Potency [4] | Potency [5] | outcome [6] | outcome [7] | Potency [8] | outcome [9] | outcome [10] | Potency [11] | outcome [12] | outcome [13] | outcome [14] | Potency [15] | outcome [16] | Potency [17] | Potency [18] | Potency [19]

O=[N+]([O-])c1ccc(CCO)cc1
inactive: Potency [1] | Potency [2] | Potency [3] | Potency [4] | Potency [5] | outcome [6] | outcome [7] | Potency [8] | outcome [9] | outcome [10] | Potency [11] | outcome [12] | outcome [13] | outcome [14] | Potency [15] | outcome [16] | Potency [17] | Potency [18] | Potency [19]

OC1OC[C@@H](O)[C@H](O)[C@H]1O (stereo not given in full)
inactive: Potency [1] | Potency [2] | Potency [3] | Potency [4] | Potency [5] | outcome [6] | outcome [7] | Potency [8] | outcome [9] | outcome [10] | Potency [11] | outcome [12] | outcome [14] | Potency [15] | outcome [16] | Potency [17]

CC(C)COC(=O)c1ccccc1O
inactive: Potency [1] | Potency [2] | Potency [3] | Potency [4] | Potency [5] | outcome [6] | outcome [7] | Potency [8] | outcome [9] | outcome [10] | Potency [11] | outcome [12] | outcome [13] | outcome [14] | Potency [15] | outcome [16] | Potency [17] | Potency [18] | Potency [19]

Cc1ncc(CSSCc2cnc(C)c(O)c2CO)c(CO)c1O
inactive: Potency [1] | Potency [2] | Potency [3] | Potency [4] | Potency [5] | outcome [6] | outcome [7] | Potency [8] | outcome [9] | outcome [10] | Potency [11] | outcome [12] | outcome [13] | outcome [14] | Potency [15] | outcome [16] | Potency [17] | Potency [18] | Potency [19]

CCC(=O)c1cccc(Cl)c1
inactive: Potency [1] | Potency [2] | Potency [3] | Potency [4] | Potency [5] | outcome [6] | outcome [7] | Potency [8] | outcome [9] | outcome [10] | Potency [11] | outcome [12] | outcome [13] | outcome [14] | Potency [15] | outcome [16] | Potency [17] | Potency [18] | Potency [19]

CCCCCCCCCCC1CO1 (stereo not given)
inactive: Potency [1] | Potency [2] | Potency [3] | Potency [4] | Potency [5] | outcome [6] | outcome [7] | Potency [8] | outcome [9] | outcome [10] | Potency [11] | outcome [12] | outcome [14] | Potency [15] | outcome [16] | Potency [17]
